Screens (PubChem)
The sample as a whole holds a higher share of hits than the screen did.
miR-122 inh: activators of miR-122 sensor in Huh7 cells | actives 0.14% (n = 340,000) | activation, % at 12.5 µM | Huh7 psiCHECK-miR122 Renilla luciferase sensor, 48 h;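 active means mean activation of 30% or more, with every replicate also reaching 30%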;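 further: 0% = median of neutral control wells and 100% = median of positive control wells; higher luciferase signal means stronger suppression of miR-122 activity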
* hit, by the source's call.

What do the screens show for `COCC(=O)N(C)C[C@H]1Oc2ncc(/C=C/c3ccccc3)cc2C(=O)N([C@@H](C)CO)C[C@@H]1C`?
miR-122 inh: -3

What do the screens show for `COc1ccccc1-c1cnc2c(c1)C(=O)N([C@H](C)CO)C[C@@H](C)[C@@H](CN(C)Cc1ccccc1)O2`?
miR-122 inh: -3

Results for COc1cc(/C=N/Nc2nc(Nc3ccc(C)cc3)nc(-n3nc(C)cc3C)n2)cc(OC)c1OC ?
miR-122 inh: 47*

Results for COCC#Cc1cnc2c(c1)C(=O)N([C@@H](C)CO)C[C@H](C)[C@@H](CN(C)C(=O)Nc1ccc(OC)cc1)O2 ?
miR-122 inh: 4

What do the screens show for `CCCCCCCN(C(=O)CCl)c1cccc(C)c1`?
miR-122 inh: 66*

Results for C[C@@H]1CN([C@H](C)CO)S(=O)(=O)c2ccc(-c3ccccc3)cc2O[C@H]1CN(C)Cc1cncnc1 ?
miR-122 inh: -16

How did C[C@@H]1CN([C@H](C)CO)C(=O)c2cc(C#Cc3ccccn3)cnc2O[C@@H]1CN(C)CC1CCOCC1 do in these assays?
miR-122 inh: -1

Results for CO[C@H]1CN(C)C(=O)c2cc(NC(=O)c3ccc(F)cc3)ccc2OC[C@@H](C)N(C)C[C@H]1C ?
miR-122 inh: -3

What do the screens show for `C[C@H](CO)N1C[C@H](C)[C@@H](CN(C)CC2CCOCC2)Oc2ncc(-c3ccc(F)cc3)cc2C1=O`?
miR-122 inh: 2

Results for COc1ccc(C(NC(C)=O)c2cc(Cl)c3cccnc3c2O)cc1 (centres undefined) ?
miR-122 inh: 72*

Results for CO[C@H]1CN(C)C(=O)c2ccc(NC(=O)Nc3cccc(F)c3)cc2OC[C@@H](C)N(C)C[C@@H]1C ?
miR-122 inh: -2

Results for CC(C)C#Cc1cnc2c(c1)C(=O)N([C@@H](C)CO)C[C@H](C)[C@H](CN(C)Cc1ccccn1)O2 ?
miR-122 inh: 3

Results for C[C@H]1CN([C@@H](C)CO)C(=O)c2cc(C#CC3(O)CCCC3)cnc2O[C@@H]1CN(C)Cc1cncnc1 ?
miR-122 inh: 2

What do the screens show for `COCC(=O)Nc1ccc2c(c1)C(=O)N(C)[C@@H]1CC[C@H](CC(=O)NCc3ccccc3F)O[C@H]1CO2`?
miR-122 inh: 50*

How did C[C@H](CO)N1C[C@H](C)[C@@H](CN(C)Cc2ccc(C(F)(F)F)cc2)Oc2c(NC(=O)c3nc4ccccc4s3)cccc2C1=O do in these assays?
miR-122 inh: -92

Results for O=C(c1ccccc1)N1C[C@H]2[C@@H](c3ccccc31)[C@@H](CO)N2C(=O)c1cccc(F)c1 ?
miR-122 inh: -100

How did C[C@H](CO)N1C[C@H](C)[C@@H](CN(C)Cc2ccccc2F)Oc2ncc(/C=C/c3ccccc3)cc2C1=O do in these assays?
miR-122 inh: -1

Results for FC(F)(F)c1cc(CCN2CCNC[C@@H]2CC2CCCCC2)cc(C(F)(F)F)c1 ?
miR-122 inh: 38*

What do the screens show for `COc1ccccc1-c1cnc2c(c1)C(=O)N([C@H](C)CO)C[C@H](C)[C@@H](CN(C)CC1CCCC1)O2`?
miR-122 inh: 3

How did OC(c1cc(C(F)(F)F)nc2c(Cl)cc(Cl)cc12)C1CCCCN1 (centres undefined) do in these assays?
miR-122 inh: 41*

How did C[C@H](CO)N1C[C@H](C)[C@@H](CN(C)S(C)(=O)=O)Oc2cc(C3=CCCCC3)ccc2S1(=O)=O do in these assays?
miR-122 inh: -13

What do the screens show for `CN1C(=O)c2cc(NC(=O)c3cccs3)ccc2OC[C@H]2O[C@@H](CC(=O)N3CCCCC3)CC[C@H]21`?
miR-122 inh: 37*

How did COc1cccc(NC(=O)N(C)C[C@@H]2Oc3ncc(C#Cc4ccccc4)cc3C(=O)N([C@H](C)CO)C[C@H]2C)c1 do in these assays?
miR-122 inh: -2

Results for C[C@@H]1CN([C@@H](C)CO)S(=O)(=O)c2ccc(C#C[C@@H](C)O)cc2O[C@@H]1CN(C)Cc1cncnc1 ?
miR-122 inh: 9

What do the screens show for `CN(C)CCCNC(=O)C[C@@H]1CC[C@H]2[C@H](COc3ccc(NC(=O)c4cccc(F)c4)cc3C(=O)N2C)O1`?
miR-122 inh: 42*

Results for C[C@H](CO)N1C[C@H](C)[C@H](CN(C)S(=O)(=O)c2ccc(Cl)cc2)Oc2ccc(NC(=O)Nc3ccc(C(F)(F)F)cc3)cc2CC1=O ?
miR-122 inh: -94

What do the screens show for `COc1ccccc1C#Cc1ccc2c(c1)O[C@@H](CN(C)Cc1ccncc1)[C@H](C)CN([C@H](C)CO)S2(=O)=O`?
miR-122 inh: 7

How did C[C@@H]1CN([C@@H](C)CO)S(=O)(=O)c2ccc(C#Cc3ccc(F)cc3)cc2O[C@@H]1CN(C)S(=O)(=O)c1cn(C)cn1 do in these assays?
miR-122 inh: -74

What do the screens show for `CC(=O)Nc1ccc(-c2cc(-c3ccc(NC(C)=O)cc3)nc(-c3ccc(NC(C)=O)cc3)n2)cc1`?
miR-122 inh: 32*

Results for C[C@H]1CN([C@@H](C)CO)C(=O)c2cc(/C=C/c3ccccc3)cnc2O[C@@H]1CN(C)C(=O)C1CCC1 ?
miR-122 inh: 5

Results for Cc1ccc(-c2ccc3c(c2)O[C@H](CN(C)C(=O)CC2CC2)[C@H](C)CN([C@@H](C)CO)S3(=O)=O)cc1 ?
miR-122 inh: 53*

What do the screens show for `C[C@H]1CN([C@@H](C)CO)C(=O)c2cc(C#CCc3ccccc3)cnc2O[C@H]1CN(C)CC1CCOCC1`?
miR-122 inh: -1

What do the screens show for `C[C@H](CO)N1C[C@H](C)[C@H](CN(C)C(=O)Nc2ccc3c(c2)OCO3)Oc2ncc(-c3cccc(C(F)(F)F)c3)cc2C1=O`?
miR-122 inh: 33*

What do the screens show for `COCC#Cc1ccc2c(c1)O[C@@H](CN(C)C(=O)COC)[C@H](C)CN([C@H](C)CO)S2(=O)=O`?
miR-122 inh: 2

How did C[C@H]1CN([C@@H](C)CO)C(=O)c2cc(C#CC3(O)CCCC3)cnc2O[C@@H]1CN(C)S(=O)(=O)c1ccccc1 do in these assays?
miR-122 inh: -3

How did COc1cccc(-c2ccc3c(c2)O[C@H](CN(C)C(=O)C2CCCCC2)[C@@H](C)CN([C@@H](C)CO)S3(=O)=O)c1 do in these assays?
miR-122 inh: -41

Results for C[C@@H]1CN([C@H](C)CO)S(=O)(=O)c2ccc(C#Cc3ccncc3)cc2O[C@@H]1CN(C)C(=O)Nc1ccc2c(c1)OCO2 ?
miR-122 inh: 49*

What do the screens show for `C[C@H]1CN([C@@H](C)CO)C(=O)c2cc(C#CCc3ccccc3)cnc2O[C@H]1CN(C)Cc1cccc(C(=O)O)c1`?
miR-122 inh: 1

Results for Cc1ccc(-c2cnc3c(c2)C(=O)N([C@@H](C)CO)C[C@@H](C)[C@H](CN(C)C(=O)Cc2cccnc2)O3)cc1 ?
miR-122 inh: 4

How did C[C@H](CO)N1C[C@H](C)[C@@H](CN(C)Cc2ccc(Cl)c(Cl)c2)Oc2c(NS(=O)(=O)c3ccccc3)cccc2C1=O do in these assays?
miR-122 inh: -106

How did CCC(=O)Nc1ccc(C(=O)Nc2cccc(C)n2)cc1 do in these assays?
miR-122 inh: -218

What do the screens show for `C[C@@H]1CN([C@H](C)CO)S(=O)(=O)c2ccc(-c3ccc(C(=O)N(C)C)cc3)cc2O[C@@H]1CN(C)C(=O)C1CCOCC1`?
miR-122 inh: 20

How did C[C@H]1CN([C@@H](C)CO)C(=O)c2cccc(NC(=O)Nc3ccc(C(F)(F)F)cc3)c2O[C@@H]1CN(C)CC1CCCCC1 do in these assays?
miR-122 inh: -92

Results for C[C@@H]1CN([C@H](C)CO)S(=O)(=O)c2ccc(C#Cc3cccnc3)cc2O[C@@H]1CN(C)C(=O)C1CC1 ?
miR-122 inh: 13

Results for C[C@@H]1CN([C@H](C)CO)S(=O)(=O)c2ccc(Br)cc2O[C@H]1CN(C)C(=O)CC1CC1 ?
miR-122 inh: -15

What do the screens show for `CCCNC(=O)NC[C@H]1[C@@H](c2ccc(C3=CCCC3)cc2)[C@@H](CO)N1C(C)=O`?
miR-122 inh: -93
